Test results from PubChem BioAssay AID1159580 (chemical genetic matrix, 2015).
Values joined by “and” are separate entries in the source; they are usually repeats but may differ in a detail not shown here. Equal values may be shown once. The whole screen tested about 5,500 compounds, of which about 2,000 (36%) were called active. About 18% were inconclusive and are not listed. Rule as the data show it: active = normalized growth mostly below about 0.91 (no sharp cut-off); inconclusive = no clear call, values can overlap the other calls; inactive = mostly above about 0.92. This is one part of the list.

Experiment: chemical genetic growth profiling, strain panel (AID 1159580);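 also: tested at 20 µM; growth read once vehicle control cultures reached saturation at 30 °C; 1 = growth at the plate median or of vehicle wells; lower values mean less growth of the strain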
Conditions: S. cerevisiae deletion strains, growth OD
[1] = locus YHR030C, strain SLT2, stronger effect = lower value
[2] = locus YHR079C, strain IRE1, stronger effect = lower value
[3] = locus YJL095W, strain BCK1, stronger effect = lower value
[4] = locus YJR066W, strain TOR1, stronger effect = lower value
[5] = locus YLR113W, strain HOG1, stronger effect = lower value
[6] = locus YNL183C, strain NPR1, stronger effect = lower value
[7] = locus YOR231W, strain MKK1, stronger effect = lower value
[8] = locus YPL256C, strain CLN2, stronger effect = lower value

Measured: normalized growth

COCCCOc1ccnc(CS(=O)c2nc3ccccc3[nH]2)c1C (stereo not given)
inactive: [1] 0.94 | [2] 0.93 | [3] 0.913 | [4] 0.907 | [5] 0.909 | [6] 0.879 | [7] 0.93 | [8] 0.897

CC1(C)S[C@@H]2C(N3C(=O)[C@@H](c4ccccc4)NC3(C)C)C(=O)N2[C@H]1C(=O)O (stereo not given in full)
inactive: locus YAL021C, strain ccr4, stronger effect = lower value 1.03 | locus YAL026C, strain drs2, stronger effect = lower value 1.02 | locus YAL030W, strain snc1, stronger effect = lower value 1 | locus YBL061C, strain skt5, stronger effect = lower value 1.02 | locus YBR009C, strain hhf1, stronger effect = lower value 1.03 | locus YBR021W, strain FUR4, stronger effect = lower value 0.994 | locus YBR023C, strain chs3, stronger effect = lower value 1.04 | locus YBR171W, strain sec66, stronger effect = lower value 1.04 | locus YBR229C, strain ROT2, stronger effect = lower value 1.01 | locus YBR231C, strain swc5, stronger effect = lower value 0.975 | locus YBR279W, strain paf1, stronger effect = lower value 1.02 | locus YCL011C, strain gbp2, stronger effect = lower value 1.03 | locus YCL016C, strain dcc1, stronger effect = lower value 1.06 | locus YCL029C, strain bik1, stronger effect = lower value 1.02 | locus YCL061C, strain MRC1, stronger effect = lower value 1.03 | locus YCL069W, strain vba3, stronger effect = lower value 1.02 | locus YCR088W, strain abp1, stronger effect = lower value 1.02 | locus YDL005C, strain med2, stronger effect = lower value 1.02 | locus YDL035C, strain GPR1, stronger effect = lower value 1 | locus YDL040C, strain nat1, stronger effect = lower value 1.01 | locus YDL074C, strain BRE1, stronger effect = lower value 1.02 | locus YDL101C, strain DUN1, stronger effect = lower value 1.01 | locus YDL185W, strain tfp1, stronger effect = lower value 1.02 | locus YDL192W, strain arf1, stronger effect = lower value 1.03 | locus YDR001C, strain nth1, stronger effect = lower value 1.01 | locus YDR069C, strain doa4, stronger effect = lower value 0.977 | locus YDR101C, strain arx1, stronger effect = lower value 1.01 | locus YDR137W, strain rgp1, stronger effect = lower value 1.11 | locus YDR159W, strain sac3, stronger effect = lower value 0.958 | locus YDR162C, strain NBP2, stronger effect = lower value 1 | locus YDR195W, strain ref2 1.01 | locus YDR297W, strain sur2, stronger effect = lower value 0.98 | locus YDR318W, strain mcm21, stronger effect = lower value 1.02 | locus YDR334W, strain swr1, stronger effect = lower value 1.02 | locus YDR335W, strain msn5, stronger effect = lower value 0.989 | locus YDR388W, stronger effect = lower value 1.03 | locus YDR392W, strain spt3, stronger effect = lower value 0.952 | locus YDR502C, strain sam2, stronger effect = lower value 1.03 | locus YEL003W, strain gim4, stronger effect = lower value 1.02 | locus YEL037C, strain rad23, stronger effect = lower value 1.02 | locus YEL061C, strain CIN8 (second series), stronger effect = lower value 1.02 | locus YEL061C, strain CIN8, stronger effect = lower value 1.01 | locus YER015W, strain faa2, stronger effect = lower value 1 | locus YER016W, strain bim1, stronger effect = lower value 1.01 | locus YER110C, stronger effect = lower value 1.04 | locus YER111C, strain swi4, stronger effect = lower value 1.03 | locus YER155C, strain BEM2 (second series), stronger effect = lower value 0.975 | locus YER155C, strain BEM2, stronger effect = lower value 1 | locus YER167W, strain BCK2, stronger effect = lower value 1 | locus YFR010W, strain ubp6, stronger effect = lower value 1.03 | locus YGL078C, strain dbp3, stronger effect = lower value 1.03 | locus YGL086W, strain mad1, stronger effect = lower value 0.996 | locus YGL167C, strain pmr1, stronger effect = lower value 1.02 | locus YGL173C, strain kem1, stronger effect = lower value 1.03 | locus YGL227W, strain vid30, stronger effect = lower value 1.02 | locus YGL240W, strain doc1, stronger effect = lower value 0.972 | locus YGL248W, strain PDE1, stronger effect = lower value 1.01 | locus YGL253W, strain hxk2, stronger effect = lower value 1.02 | locus YGR078C, strain PAC10, stronger effect = lower value 1 | locus YGR135W, strain pre9, stronger effect = lower value 1.04 | locus YGR252W, strain gcn5, stronger effect = lower value 1.01 | locus YHR013C, strain ard1, stronger effect = lower value 1.06 | locus YHR027C, strain rpn1, stronger effect = lower value 1.02 | [1] 1.01 and 0.988 | locus YHR079C, strain IRE1 (second series), stronger effect = lower value 1.02 | [2] 0.979 | locus YHR094C, strain hxt1, stronger effect = lower value 1.03 | locus YHR129C, strain ARP1, stronger effect = lower value 0.995 | locus YHR142W, strain chs7, stronger effect = lower value 1.05 | locus YHR200W, strain rpn10, stronger effect = lower value 1.03 | locus YIL066C, strain RNR3, stronger effect = lower value 1 | locus YIL073C, strain SPO22, stronger effect = lower value 1.06 | locus YIL125W, strain kgd1, stronger effect = lower value 1.02 | locus YIR030C, strain dcg1, stronger effect = lower value 1.03 | locus YJL092W, strain hpr5, stronger effect = lower value 1.02 | locus YJL095W, strain BCK1 (second series), stronger effect = lower value 0.987 | [3] 1.02 and 0.98 | locus YJL115W, strain asf1, stronger effect = lower value 1.02 | locus YJL129C, strain trk1, stronger effect = lower value 1.04 | locus YJL134W, strain LCB3, stronger effect = lower value 1.01 | locus YJL154C, strain vps35, stronger effect = lower value 1.02 | locus YJL164C, strain tpk1, stronger effect = lower value 1.04 | locus YJL166W, strain qcr8, stronger effect = lower value 1.02 | locus YJL168C, strain set2, stronger effect = lower value 1.03 | locus YJL187C, strain SWE1 (second series), stronger effect = lower value 1 | locus YJL187C, strain SWE1, stronger effect = lower value 0.974 | [4] 0.944 | locus YKL009W, strain mrt4, stronger effect = lower value 0.99 | locus YKL068W, stronger effect = lower value 1.01 | locus YKL085W, strain MDH1 (second series), stronger effect = lower value 1.02 | locus YKL085W, strain MDH1, stronger effect = lower value 1.02 | locus YKL160W, strain elf1, stronger effect = lower value 1.05 | locus YKR001C, strain vps1, stronger effect = lower value 1.04 | locus YKR026C, strain gcn3, stronger effect = lower value 1.02 | locus YKR091W, strain srl3, stronger effect = lower value 1.02 | locus YLL001W, strain dnm1, stronger effect = lower value 1.04 | locus YLL026W, stronger effect = lower value 1.02 | locus YLL041C, strain sdh2, stronger effect = lower value 1 | locus YLR027C, strain aat2, stronger effect = lower value 1 | locus YLR039C, strain RIC1, stronger effect = lower value 1.03 | locus YLR058C, strain SHM2, stronger effect = lower value 1.01 | locus YLR102C, strain apc9, stronger effect = lower value 1.03 | [5] 1 | locus YLR221C, strain rsa3, stronger effect = lower value 1.03 | locus YLR258W, strain gsy2, stronger effect = lower value 0.999 | locus YLR262C, strain YPT6 (second series), stronger effect = lower value 1.11 | locus YLR262C, strain YPT6, stronger effect = lower value 1.05 | locus YLR268W, strain sec22, stronger effect = lower value 1.02 | locus YLR320W, strain mms22, stronger effect = lower value 1.08 | locus YLR330W, strain CHS5, stronger effect = lower value 1 | locus YLR342W, strain FKS1 (second series), stronger effect = lower value 0.997 | locus YLR342W, strain FKS1, stronger effect = lower value 1.03 | locus YLR357W, strain rsc2, stronger effect = lower value 1.01 | locus YLR370C, strain arc18, stronger effect = lower value 1 | locus YLR371W, strain rom2, stronger effect = lower value 1.01 | locus YLR384C, strain iki3, stronger effect = lower value 1.02 | locus YLR418C, strain cdc73, stronger effect = lower value 1.03 | locus YML016C, strain PPZ1, stronger effect = lower value 1.01 | locus YML032C, strain rad52, stronger effect = lower value 1.02 | locus YML120C, strain ndi1, stronger effect = lower value 1.05 | locus YML124C, strain tub3, stronger effect = lower value 1.02 | locus YMR058W, strain fet3, stronger effect = lower value 1.01 | locus YMR078C, strain ctf18, stronger effect = lower value 1.03 | locus YMR125W, strain sto1, stronger effect = lower value 1.03 | locus YMR129W, stronger effect = lower value 1.02 | locus YMR205C, strain PFK2, stronger effect = lower value 0.992 | locus YMR223W, strain ubp8, stronger effect = lower value 1.04 | locus YMR231W, strain pep5, stronger effect = lower value 1.02 | locus YMR263W, strain SAP30, stronger effect = lower value 1 | locus YMR307W, strain GAS1, stronger effect = lower value 1.01 | locus YNL067W, strain RPL9B, stronger effect = lower value 1.01 | locus YNL071W, strain lat1, stronger effect = lower value 1.03 | [6] 0.95 | locus YNL209W, strain ssb2, stronger effect = lower value 1.02 | locus YNL233W, strain BNI4, stronger effect = lower value 1 | locus YNL248C, strain rpa49, stronger effect = lower value 1.03 | locus YNL250W, strain rad50, stronger effect = lower value 1.05 | locus YNL271C, strain bni1, stronger effect = lower value 1.04 | locus YNL298W, strain CLA4, stronger effect = lower value 1.04 | locus YNL307C, strain MCK1, stronger effect = lower value 1.03 | locus YNL322C, strain KRE1 (second series), stronger effect = lower value 1.05 | locus YNL322C, strain KRE1, stronger effect = lower value 1 | locus YNR049C, strain mso1, stronger effect = lower value 0.993 | locus YNR052C, strain pop2, stronger effect = lower value 1.02 | locus YOL006C, strain TOP1, stronger effect = lower value 1.03 | locus YOL012C, strain htz1 0.716 | locus YOL147C, strain pex11, stronger effect = lower value 1.03 | locus YOR001W, strain rrp6, stronger effect = lower value 1.01 | locus YOR061W, strain CKA2, stronger effect = lower value 1.01 | locus YOR069W, strain VPS5, stronger effect = lower value 1 | locus YOR070C, strain gyp1, stronger effect = lower value 1.03 | locus YOR080W, strain dia2, stronger effect = lower value 1.05 | locus YOR083W, strain WHI5, stronger effect = lower value 1.03 | locus YOR106W, strain vam3, stronger effect = lower value 1.02 | locus YOR136W, strain idh2, stronger effect = lower value 1.03 | locus YOR144C, strain elg1, stronger effect = lower value 1.02 | locus YOR184W, strain ser1, stronger effect = lower value 1.05 | [7] 0.997 | locus YOR265W, strain rbl2, stronger effect = lower value 1.03 | locus YOR270C, strain vph1, stronger effect = lower value 1.08 | locus YOR290C, strain snf2, stronger effect = lower value 0.962 | locus YOR316C, strain cot1, stronger effect = lower value 1.03 | locus YPL051W, strain arl3, stronger effect = lower value 1.04 | locus YPL078C, strain atp4, stronger effect = lower value 1.03 | locus YPL106C, strain sse1, stronger effect = lower value 1.01 | locus YPL240C, strain hsp82, stronger effect = lower value 0.985 | [8] 0.982 | locus YPR119W, strain clb2, stronger effect = lower value 1.03 | locus YPR141C, strain kar3, stronger effect = lower value 1.03 | locus YPR163C, strain tif3, stronger effect = lower value 1.04 | locus YPR167C, strain met16, stronger effect = lower value 1.02 | strain wtn01, stronger effect = lower value 1.04
